TDP1 cell CPT: qHTS for Inhibitors of human tyrosyl-DNA phosphodiesterase 1 (TDP1): qHTS in cells in presence of CPT. chicken DT40 Tdp1-/-;hTDP1 cells + 20 nM CPT, ATP luminescence, 48 h. Potency, µM (highest dose often 46.2 µM), for inactives: at the highest dose activity change, negative = growth inhibition, most hits filed as inhibitors. actives 12% (n = 420,000). AID 686979, 2013; further: potency means the concentration at half of the fitted maximal effect; nearly all actives have a fitted effect of over 55% in size
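Chicken DT40 Tdp1-/- cells stably complemented with human TDP1 were seeded at 400 cells/well in medium containing 20 nM camptothecin, exposed to pin-transferred compounds, and grown at 37 °C for at least 48 hr. Viability was read as ATP luminescence.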
TDP1 cell noCPT: qHTS for Inhibitors of human tyrosyl-DNA phosphodiesterase 1 (TDP1): qHTS in cells in absence of CPT; DT40 Tdp1-/- hTDP1 cells, no CPT, ATP luminescence, 48 h; Potency, µM (titrated, usually from 46.2 µM), for the others: at the top dose activity change, negative = growth inhibition, most hits filed as inhibitors; actives 15% (n = 420,000); AID 686978, 2013; further: potency means the concentration at half of the fitted maximal effect; nearly all actives have a fitted effect of over 55% in size
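Chicken DT40 Tdp1-/- cells stably complemented with human TDP1 were seeded at 400 cells/well with DMSO in place of 20 nM camptothecin. After compound pinning, cells grew at least 48 hr at 37 °C; viability read by CellTiter-Glo luminescence.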
HT1080 IDH1KD tx: qHTS for induction of synthetic lethality in tumor cells producing 2HG: qHTS for the HT-1080-IDH1KD cell line. actives 2% (n = 360,000). AID 686971, 2013. HT-1080 IDH1 knockdown viability, ATP luminescence, 48 h. Potency, µM (series often up to 46.1 µM), without a hit: at the highest dose activity, negative = toxicity, usual class: cytotoxic;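 further: potency means the concentration at half of the fitted maximal effect; 0% = DMSO wells and -100% = cell-free medium wells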
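IDH1KD HT-1080 cells, 750/well, RPMI + 5% FBS; compound pinned after 2 h settling; 48 h, 37 °C; CellTiter-Glo luminescence; % activity normalised to DMSO and no-cell wells; curves fitted, classed by r2 and efficacy.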
HT1080NT lethal: qHTS for induction of synthetic lethality in tumor cells producing 2HG: qHTS for the HT-1080-NT fibrosarcoma cell line; HT-1080-NT fibrosarcoma viability, CellTiter-Glo ATP luminescence, 48 h; Potency, µM (titrated, usually from 46.1 µM), without a hit: at the top dose activity, negative = less viability, actives largely listed as cytotoxic; actives 1.6% (n = 360,000); AID 686970, 2013;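 further: NT is the 2HG producing partner of a matched IDH1 knockdown line; potency means the concentration at half of the fitted maximal effect; 0% = DMSO-treated cells and -100% = media-only wells without cells; nearly all actives have a fitted effect of over 55% in size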
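750 cells/well, RPMI + 5% FBS; 2 h settle, compound pin-transfer, 48 h at 37 degrees C. CellTiter-Glo 10 min RT, luminescence. Normalized to DMSO and media-only wells.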
IL1B secr inh: qHTS for Inhibitors of Inflammasome Signaling: IL-1-beta AlphaLISA Primary Screen; activity change, % at 57.5 µM; AID 743279, 2014; THP-1 LPS/ATP IL-1B secretion, AlphaLISA, 16 h; stronger effect = lower value; actives 4.7% (n = 360,000); in the data active means activity change below about -50%; inconclusive means mostly about -30% to -49%
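Secreted IL-1B measured by AlphaLISA bead assay after 16 h compound exposure of THP-1 cells; compounds (final up to 57.5 uM) added 1 h before LPS (250 ng/mL) and ATP (1.25 mM) stimulation; lower signal means less secretion.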
Active calls of the source: *; ? = inconclusive; / = no result shown. In the library only some 19% were active in any assay of this set; here they are far more common. Unless noted, the call rests on the fitted dose curve; in most records, active means well fitted curve in the direction sought with a large enough effect; inconclusive means small, poorly fitted or top-dose-only effect, or another doubt; inactive means no such curve, though single readings can be large; an effect the other way counts as inactive or inconclusive. Unless noted, on the % scale 0 is the no-effect control and ±100 the full control effect.

SMILES	TDP1 cell CPT	TDP1 cell noCPT	HT1080 IDH1KD tx	HT1080NT lethal	IL1B secr inh
COc1cc(C(=O)/C=C/Nc2ccc(NC(C)=O)cc2)cc(OC)c1OC	?	?	18.4µM*	?	-20.2
O=C(CSC(=S)N1CCOCC1)Nc1ccc(S(=O)(=O)Nc2ncccn2)cc1	-6.9%	29.0%	-4.1%	11.2%	?
Cc1cccc(C(=O)n2nc(-c3cccnc3)nc2NCc2ccccc2)c1	-12.8%	-21.9%	/	/	/
CC12CCC(=O)N1C(C(=O)NNC(=O)c1ccc(F)cc1)CS2 (centres undefined)	2.5%	13.6%	-9.8%	-6.2%	-5.6
O=C(c1ccco1)N1CCN(c2ncnc3c(-c4ccc(Cl)cc4)nsc23)CC1	-2.1%	-28.5%	7.5%	20.2%	6.6
COc1cccc(-c2ccc3c(c2)N(Cc2cccc(F)c2)C(=O)C(C)S3)c1 (centres undefined)	?	?	-0.3%	-13.6%	-4.5
O=C(CCN1C(=O)c2ccccc2C1=O)Nn1cnnc1	-1.3%	-15.4%	-2.5%	-7.6%	12.3
O=C(CSc1nnc(-c2ccco2)n1Cc1ccccc1)c1ccc(F)cc1	-24.5%	?	15.7%	-1.2%	0.0
CCCN(CCC)c1ncnc2nc[nH]c12	?	?	1.3%	-16.4%	20.1
C[C@H]1CN(CCc2ccccc2)C(=O)[C@@H]1CC(=O)Nc1ccccc1	-24.7%	?	0.6%	4.9%	-20.4
Nc1ccc(N2CCCCC2)c2nonc12	25.9µM*	16.4µM*	-12.3%	?	8.5
COc1ccccc1NC(=O)CN1C(=O)c2cccc3cccc1c23	?	18.4µM*	/	/	/
CC1(C(=O)Nc2ccc3nc[nH]c3c2)CCN1C(=O)Cc1ccc(-c2ccccc2)cc1 (centres undefined)	?	16.4µM*	-25.9%	-16.4%	23.8
O=C(Oc1ccc(/C=N/NC(=O)c2ccccn2)cc1)c1cccc(F)c1	-0.7%	-25.3%	7.2%	-0.7%	-6.4
CCOCC(=O)Nc1c(C(=O)Nc2ccc3c(c2)OCCO3)oc2ccccc12	?	8.2µM*	?	?	0.0
Cc1nn(C)cc1CNc1nc(C)c(-c2ccn(CC3COc4ccccc4O3)n2)s1 (centres undefined)	?	20.6µM*	/	/	/
O=C(c1ccncc1)N1CCC2(CC1)CCN(c1ccc(-c3ccccc3)cc1)CC2	6.51µM*	?	/	/	/
CCOc1ccc(-c2nc(SCC(=O)Nc3cc(F)ccc3F)n3[nH]c(=O)cc3n2)cc1	-4.4%	-12.2%	/	/	/
c1cncc(CNc2ncncc2-c2cccnc2)c1	13.3%	9.4%	/	/	/
CCC1(c2ccccc2)NC(=O)N(CC(=O)NCCN2C(=O)S/C(=C\c3cccnc3)C2=O)C1=O (centres undefined)	-26.0%	-16.8%	-0.5%	-5.2%	-14.5
CCN(CC)S(=O)(=O)c1cccc(NC(=O)CN2C(=O)NC3(CCOc4ccccc43)C2=O)c1 (centres undefined)	16.4µM*	?	-24.9%	-3.7%	7.9
CNC(=O)Cn1nc(C)c(S(=O)(=O)N2CCOCC2)c1C	1.7%	-1.9%	6.0%	16.3%	9.2
CCOc1cccc2cc(C(=O)NCc3ccc(F)cc3)c(=N)oc12	?	23.1µM*	16.6%	16.0%	-5.7
Cc1ccc(NCc2cccn2-c2nnc(N3CCC(C(=O)NCCC(C)C)CC3)s2)cc1	?	20.6µM*	/	/	/
CCCS(=O)(=O)NC(=O)C1(C)CCN(C(=O)c2ccc(OC)c(F)c2)C1 (centres undefined)	4.0%	-3.1%	4.1%	?	25.4
SMILES	TDP1 cell CPT	TDP1 cell noCPT	HT1080 IDH1KD tx	HT1080NT lethal	IL1B secr inh
CC1Cc2ccccc2N1S(=O)(=O)c1cccs1 (centres undefined)	20.6µM*	16.4µM*	-11.3%	0.7%	0.0
N#Cc1c2c(c(NCc3ccco3)n3c1nc1ccccc13)CCC2	-59.3%	20.6µM*	6.7%	1.9%	55.1
COc1cc(/C=C2\C(=O)ON=C2c2ccc(Cl)cc2)ccc1O	16.4µM*	23.1µM*	8.8%	7.0%	-94.5*
CCC(Sc1ncnc2sc3c(c12)CCCC3)C(=O)OCC(C)C (centres undefined)	25.9µM*	?	/	/	/
COc1ccc(C(C)=O)cc1COc1cccnc1[N+](=O)[O-]	?	16.4µM*	?	-20.3%	-2.4
CN(CC1CCCO1)S(=O)(=O)c1ccc(C(=O)Nc2nc(-c3ccccn3)cs2)cc1 (centres undefined)	1.46µM*	1.84µM*	?	?	140.3
Nc1ccc(-c2cc3ccccc3oc2=O)cc1	-7.7%	0.3%	23.9%	5.7%	-18.0
COc1ccc(Nc2nc(-c3c[nH]c4ccccc34)cs2)cc1	-12.0%	-22.5%	14.0%	4.0%	-78.2*
CC(C)Sc1ncc(Cl)c(C(=O)Nc2nc3ccc(S(C)(=O)=O)cc3s2)n1	1.0%	-5.4%	/	/	/
Cc1ccccc1C(=O)N1CCC(C(=O)Nc2ccc(S(=O)(=O)N3CCCC3)cc2)CC1	?	18.4µM*	-1.9%	-4.3%	21.0
CCCCNC(=O)CC1N=C2c3ccccc3N=C(SCC(=O)Nc3cccc(OC)c3)N2C1=O (centres undefined)	-21.0%	-17.7%	-13.6%	-21.3%	-12.7
Cc1ccc(S(=O)(=O)N2c3ccccc3-c3c(ssc3=S)C2(C)C)cc1	?	?	?	-3.4%	-5.5
O=C(CNC(=O)C1COc2ccccc2O1)N/N=C\c1ccc(Cl)cc1 (centres undefined)	-1.8%	-0.4%	13.1%	24.9%	-6.4
COCCNC(=O)C1(C)CCCN(C(=O)c2cc(C)on2)C1 (centres undefined)	-3.4%	4.5%	0.7%	-3.3%	-7.1
COc1cc2c(cc1OC)C(COc1ccc(C(C)C)cc1)N(C(=O)c1ccc(S(=O)(=O)N3CCCC3)cc1)CC2 (centres undefined)	?	20.6µM*	/	/	/
CCOc1ccc(C(C)=O)cc1COc1ccc(-n2cnnn2)cc1	-23.2%	?	-1.9%	-0.9%	-57.1*
COc1ccc(NC(=O)c2cc(-c3cc(F)ccc3OCC3CCCO3)n[nH]2)cc1OC (centres undefined)	?	20.6µM*	?	-26.8%	-80.5*
